Experimental data published in PubChem BioAssay AID1626 (SRMLSC, 2009).
The campaign covered roughly 220,000 compounds. About 2,000 (0.91%) were called active. Inconclusive results (about 2%) are left out. Cut-off read from the data, not from the text of the source: inconclusive = inhibition above about 80% without an active follow-up result; inactive = below that; test concentration not stated here. The list is a sample of the results. Measured potencies and affinities stand elsewhere.

Test: M. tuberculosis H37Rv growth inhibitors, H37Rv strain (AID 1626);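 note: bacteria incubated seven days before Alamar blue readout; 0% = bacteria only wells and 100% = bacteria with antibiotic wells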
Settings: stronger effect = higher value, concentration not given here

| SMILES | inhibition |
| --- | --- |
| Cc1ccccc1CN1C[C@@H]2C[C@@H](c3cn[nH]c3-c3ccccc3)N3CCC[C@@]23C1=O | -6.92% (inactive) |
| O=C(Nc1ccn(Cc2c(F)c(F)cc(F)c2F)n1)c1ccc(COc2ccc(Cl)cc2Cl)o1 | 4.49% (inactive) |
| O=C(Nc1ccn(Cc2ccccc2F)n1)c1ccc(COc2cc(Cl)ccc2Cl)o1 | 10.4% (inactive) |
| O=C(c1ccc(F)cc1F)N1CCN(c2ncccn2)CC1 | 3.87% (inactive) |
| Cc1[nH]c2ccccc2c1/C=N/n1cnnc1 | 3.82% (inactive) |
| Cc1[nH]c2ccccc2c1/C=N/O | 57.2% (inactive) |
| N#CC(C(=O)C1CCCCC1)c1nc2ccccc2[nH]1 (centres undefined) | 56.9% (inactive) |
| O=C(Nc1nc2ccccc2[nH]1)C1CCCC1 | -2.34% (inactive) |
| N#CC(C(=O)CCN1C(=O)C2CC=CCC2C1=O)c1nc2ccccc2[nH]1 (centres undefined) | -15.5% (inactive) |
| O=C(Nc1nc2ccccc2[nH]1)C1CC1 | -2.55% (inactive) |
| O=C(c1ccc2c(c1)OCCO2)C1CCN(C(=O)c2ccc(F)c(F)c2)CC1 | 5.15% (inactive) |
| Cc1cc(C)c(C(=O)C[n+]2cccc(C(N)=O)c2)c(C)c1 | -6.58% (inactive) |
| Cc1oc(-c2ccccc2)nc1C(=O)N1CCN(c2ccc(F)cc2)CC1 | 0.48% (inactive) |
| O=C1N=C(N2CCOCC2)S/C1=C\c1ccc(-c2ccccc2Cl)o1 | 2.45% (inactive) |
| Cc1ccccc1-c1ccc(/C=C2/SC(N3CCOCC3)=NC2=O)o1 | -0.65% (inactive) |
| CS(=O)(=O)c1ccc2nc(NC(=O)C3CCCO3)sc2c1 (centres undefined) | -7.03% (inactive) |
| CCN(Cc1nc2ccccc2c(=O)[nH]1)Cc1nc2cc(OC)c(OC)cc2c(=O)[nH]1 | -5.3% (inactive) |
| CSc1ccc(CN(C)Cc2nc3ccccc3c(=O)[nH]2)cc1 | -5.14% (inactive) |
| CCN(Cc1cc(=O)n2ccsc2n1)Cc1nc2ccccc2c(=O)[nH]1 | -0.5% (inactive) |
| COc1cc2nc(CN(C)Cc3nc4ccccc4c(=O)[nH]3)[nH]c(=O)c2cc1OC | -3.41% (inactive) |
| Cc1nn(CC(=O)NC(C)c2ccccc2)c(=O)c2ccccc12 (centres undefined) | -2.29% (inactive) |
| CC1Cc2ccccc2N1C(=O)CSc1nc2c(c(=O)n(C)c(=O)n2C)n1Cc1ccc(F)cc1 (centres undefined) | -3.29% (inactive) |
| COCCn1c(NC(=S)NC(=O)C23CC4CC(CC(C4)C2)C3)cc(=O)[nH]c1=O | -0.61% (inactive) |
| COC(=O)c1cccc(-n2c(CCC(=O)O)ccc2-c2cccs2)c1 | 6.42% (inactive) |

| SMILES | inhibition |
| --- | --- |
| CCN(CC)c1ccc(N=Cc2ccccc2[N+](=O)[O-])cc1 | 15.5% (inactive) |
| CN(/N=C/c1ccc([N+](=O)[O-])o1)c1ccccc1 | 1.22% (inactive) |
| COc1ccc(/C=C/CN2CCCC(CO)(Cc3cccc(Cl)c3)C2)cc1 (centres undefined) | 2.62% (inactive) |
| COc1cccc(CC2(CO)CCCN(C/C=C/c3ccccc3OC)C2)c1 (centres undefined) | 39.9% (inactive) |
| NC(=S)NC1CC2C=CC1C2 (centres undefined) | -6.06% (inactive) |
| CN1CCN(S(=O)(=O)c2cccc(C(=O)Nc3nccs3)c2)CC1 | -4.26% (inactive) |
| O=C1NC(=O)/C(=C/c2cccc(O)c2)N1 | 8.98% (inactive) |
| O=C(COC(=O)Cc1ccccc1F)Nc1ccc(SC(F)F)cc1 | 91.8% (inactive) |
| O=C(Cc1ccccc1)Nc1ccc(SC(F)F)cc1 | 1.19% (inactive) |
| O=C(O)CC/C(=N/NC(=O)c1cccs1)c1ccccc1 | 7.05% (inactive) |
| COc1ccc(C[C@H]2CN3C(=NC[C@H]3C)N2CCNC(=O)CCC2CCCCC2)cc1 | -3.43% (inactive) |
| O=C(CCC1CCCCC1)NCCN1C2=NC[C@@H](Cc3ccccc3)N2C[C@H]1Cc1ccc(O)cc1 | 39.5% (inactive) |
| O=C(CCC1CCCCC1)NCCN1C2=NC[C@H](Cc3ccccc3)N2C[C@H]1Cc1ccc(O)cc1 | 9.81% (inactive) |
| COc1ccc(C[C@H]2CN3C(=NC[C@@H]3C)N2CCNC(=O)CCC2CCCCC2)cc1 | -3.39% (inactive) |
| NC(=O)c1nn(-c2ccccc2)nc1NC(=O)Cn1nnc(-c2ccccc2)n1 | 9.3% (inactive) |
| Cc1ccc(CS(=O)(=O)Cc2ccc(C(=O)NCc3cccs3)o2)cc1 | 3.64% (inactive) |
| CC(C)c1cccc(C(C)C)c1OCCCCN1CCCC1 | 10.1% (inactive) |
| O=C(CCn1cccc1)N1CCc2ccccc21 | 6.64% (inactive) |
| CCOC(=O)c1ccccc1NC(=O)COC(=O)C1=COCCO1 | 71.3% (inactive) |
| CC(C)(C)c1ccc(NC(=O)COC(=O)C2=COCCO2)cc1 | 74% (inactive) |
| Cc1ccc(NC(=O)COC(=O)C2=COCCO2)cc1 | 60.1% (inactive) |
| CC(C)c1ccc(NC(=O)COC(=O)C2=COCCO2)cc1 | 78.6% (inactive) |
| NS(=O)(=O)c1ccc(NS(=O)(=O)c2ccc(NC(=S)Nc3ccccc3)cc2)cc1 | 7.44% (inactive) |
| CC(=O)C1=C(C)NC(=O)CC1c1ccc(F)cc1 (centres undefined) | -1.68% (inactive) |

| SMILES | inhibition |
| --- | --- |
| COc1cc([N+](=O)[O-])ccc1NC(=O)/C=C\C(=O)O | 2.65% (inactive) |
| COc1ccc(CC(=O)Nc2ccccc2N2CCCCC2)cc1OC | 6.94% (inactive) |
| Cn1cnnc1-c1cccc(NC(=O)c2cc(F)c(F)cc2Cl)c1 | -5.29% (inactive) |
| O=C(NC1CCCC1)C(c1ccccc1)N(Cc1ccco1)C(=O)Cc1cccs1 (centres undefined) | 2.16% (inactive) |
| O=C(CCn1c(=O)[nH]c2ccccc2c1=O)Nc1ccccc1 | -7.56% (inactive) |
| O=c1cc(C(F)F)oc2c1ccc1ccccc12 | 1.35% (inactive) |
| O=c1cc(C(F)(F)F)oc2c1ccc1ccccc12 | -2.31% (inactive) |
| COc1ccc(C(=O)C2CCCN(C(=O)c3cccnc3SC)C2)c(C)c1 (centres undefined) | -5.65% (inactive) |
| NS(=O)(=O)c1ccc(CCNCc2cccs2)cc1 | 1.78% (inactive) |
| COc1ccc(NC(=O)c2ccco2)cc1N | -14.7% (inactive) |
| CCOC(=O)C1C(=O)CC(C)(O)C(C(=O)OCC)C1c1ccc(SC)cc1 (centres undefined) | 9.27% (inactive) |
| CCc1ccc(N2CSC3=C(C#N)C(c4cccs4)CC(=O)N3C2)cc1 (centres undefined) | 22.1% (inactive) |
| COc1ccc(N2CSC3=C(C#N)C(c4cc(OC)c(OC)cc4OC)CC(=O)N3C2)c(OC)c1 (centres undefined) | 15% (inactive) |
| COc1ccc(N2CSC3=C(C#N)C(c4cc(OC)ccc4OC)CC(=O)N3C2)c(OC)c1 (centres undefined) | -0.31% (inactive) |
| COc1cccc(C2CC(=O)N3CN(c4cccc(Cl)c4C)CSC3=C2C#N)c1OC (centres undefined) | -1.72% (inactive) |
| Cc1ccc(N2CSC3=C(C#N)C(c4cccs4)CC(=O)N3C2)cc1 (centres undefined) | 7.29% (inactive) |
| COc1ccc(OC)c(C2CC(=O)N3CN(c4ccccc4)CSC3=C2C#N)c1 (centres undefined) | 0.68% (inactive) |
| CC(=O)OC(C)CS(=O)(=O)c1ccccc1 (centres undefined) | -4.77% (inactive) |
| CCN(c1cccc(C)c1)C(C(=O)Nc1ccc(OC)cc1)c1cc2c(cc1[N+](=O)[O-])OCO2 (centres undefined) | 1.06% (inactive) |
| Cc1ccc(C(=O)Nc2cccnc2)cc1[N+](=O)[O-] | -3.36% (inactive) |
| CCc1nc(SCc2cccnc2)[nH]c(=O)c1C | -4.49% (inactive) |
| COc1ccc(CN2C(=O)N(c3ccc(OC)cc3)C(=O)C2CC(=O)Nc2ccccc2)cc1 (centres undefined) | 6.5% (inactive) |
| CCCc1cc(=O)oc2c(CN3CCCC3)c(O)ccc12 | -6.61% (inactive) |
| CCCCN(C)C(=O)c1ccc(CS(=O)(=O)c2ccccc2C)o1 | -5.74% (inactive) |

| SMILES | inhibition |
| --- | --- |
| COC(=O)CN1C(c2ccc(Cl)cc2)=Nc2ccc(Cl)cc2C1c1ccccc1 (centres undefined) | 79.4% (inactive) |
| COC(=O)CN1C(c2ccccc2)=Nc2ccc(Cl)cc2C1c1ccccc1 (centres undefined) | 0.35% (inactive) |
| NNC(=O)CN1C(c2cccc(Cl)c2)=Nc2ccc(Br)cc2C1c1ccccc1 (centres undefined) | -2.26% (inactive) |
| COc1ccc(C2=Nc3ccc(C)cc3C(c3ccccc3)N2CC(=O)NN)cc1 (centres undefined) | -0.28% (inactive) |
| O=C1/C(=C/c2ccc(F)c(F)c2)CSc2sccc21 | 12.2% (inactive) |
| CCCCNS(=O)(=O)c1ccc2nc(-c3cccs3)cc(C(=O)NCC(OC)OC)c2c1 | 3.68% (inactive) |
| CCOc1ccc(NC(=O)Nc2ccc(NC(C)=O)cc2)cc1 | -1.52% (inactive) |
| COC(=O)c1cccc(NC(=O)Nc2ccc(Cl)c(Cl)c2)c1 | 51.3% (inactive) |
| COC(=O)c1ccc(Cl)c(NC(=O)NC23CC4CC(CC(C4)C2)C3)c1 | 2.38% (inactive) |
| COc1ccc(NC(=O)NC23CC4CC(CC(C4)C2)C3)cc1OC | 25.7% (inactive) |
| CCCc1cc(=O)oc2cc(C)cc(OCC(=O)O)c12 | -0.53% (inactive) |
| COC(CNC(=O)c1cc(-c2ccncc2)nc2ccc(S(=O)(=O)N3CCOCC3)cc12)OC | -0.15% (inactive) |
| CN(C)CCc1nn[nH]n1 | -3.39% (inactive) |
| COc1cc(NC(=O)c2ccc(F)cc2)c(OC)cc1Cl | 6.81% (inactive) |
| COc1ccc(NC(=O)c2c(F)c(F)c(F)c(F)c2F)cc1Cl | 0.77% (inactive) |
| COc1ccccc1N1CCN(Cc2nc(N)nc(Nc3ccc(C)cc3)n2)CC1 | 48.7% (inactive) |
| COc1ccc(Nc2nc(N)nc(CN3CCN(c4ccc(F)cc4)CC3)n2)cc1 | 2.63% (inactive) |
| COc1ccccc1N1CCN(Cc2nc(N)nc(Nc3ccccc3)n2)CC1 | -1.85% (inactive) |
| COc1cccc(N2CCN(Cc3nc(N)nc(Nc4ccccc4)n3)CC2)c1 | 0.52% (inactive) |
| CCOC(=O)c1ccc(NC(=S)Nc2cccc(N)n2)cc1 | 59.5% (inactive) |
| CCCNc1nc2c(c(=O)[nH]c(=O)n2C)n1Cc1cccc(Br)c1 | 1.4% (inactive) |
| CCOc1ccc(NC(=O)CN2C(=O)S/C(=C/c3cccn3C)C2=O)cc1 | 0.02% (inactive) |
